PfHsp40 rescue: rescue of yeast from PfHsp40 toxicity, primary screen, S. cerevisiae, ATP luminescence | S. cerevisiae expressing PfHsp40, growth rescue | growth rescue, % at 12.5 µM | 340,000 compounds, 0.68% hits | AID 504582, 2011; in the data active = growth rescue above about 28%, passing the limit was not always enough;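 note: yeast W303a lacking pdr1 and pdr3 grown in galactose medium; growth measured after three days at 30 °C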
RecA intein inh: Mtb RecA intein splicing inhibitors, primary screen, biochemical, fluorescence, HTS. Protein RecA (Mycobacterium tuberculosis (strain ATCC 25618 / H37Rv)), P9WHJ3. cell-free RecA intein splicing. inhibition, % (test concentration not listed). 290,000 compounds, 0.75% hits. AID 2221, 2009; in the data active = inhibition above about 30%;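 note: 0% = vehicle wells and 100% = reference inhibitor control wells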
Target sequence (P9WHJ3 whole entry, looked up): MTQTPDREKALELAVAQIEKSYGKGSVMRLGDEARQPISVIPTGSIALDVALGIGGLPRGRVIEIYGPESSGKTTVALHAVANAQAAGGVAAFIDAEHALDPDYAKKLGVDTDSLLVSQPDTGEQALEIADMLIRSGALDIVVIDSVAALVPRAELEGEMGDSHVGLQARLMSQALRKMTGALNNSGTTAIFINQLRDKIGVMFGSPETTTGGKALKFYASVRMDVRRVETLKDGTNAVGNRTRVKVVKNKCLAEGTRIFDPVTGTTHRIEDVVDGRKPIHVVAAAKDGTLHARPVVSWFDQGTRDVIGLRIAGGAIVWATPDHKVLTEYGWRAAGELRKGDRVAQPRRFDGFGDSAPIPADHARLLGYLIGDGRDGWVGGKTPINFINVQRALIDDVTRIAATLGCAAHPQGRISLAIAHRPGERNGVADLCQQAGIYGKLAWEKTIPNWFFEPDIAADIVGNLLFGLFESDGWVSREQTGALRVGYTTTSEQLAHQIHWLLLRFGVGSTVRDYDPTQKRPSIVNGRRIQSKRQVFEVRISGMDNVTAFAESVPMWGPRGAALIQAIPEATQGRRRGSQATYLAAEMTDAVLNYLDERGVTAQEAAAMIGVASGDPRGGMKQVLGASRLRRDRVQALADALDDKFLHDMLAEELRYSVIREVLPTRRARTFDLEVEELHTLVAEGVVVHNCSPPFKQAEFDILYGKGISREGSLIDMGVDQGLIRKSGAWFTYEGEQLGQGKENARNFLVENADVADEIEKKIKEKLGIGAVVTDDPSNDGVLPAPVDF
BJeLR viability: MLPCN primary cell-based screen for lethality selective to Ras in HRASV12 cells. BJeLR (HRASV12) viability, CellTiter-Glo ATP luminescence, 48 h. inhibition, % (test concentration not listed). 300,000 compounds, 0.17% hits. AID 1554, 2009; in the data active = inhibition above about 50%
PrP 5UTR inh: inhibition of PrP 5' UTR reporter expression; cell-based PrP 5' UTR mRNA reporter, plate reader; inhibition, % (test concentration not listed); 340,000 compounds, 0.35% hits; in the data active = inhibition above about 52%; note: 0 = median of the neutral control wells
PrPC surface inh: inhibitors of human cell surface prion protein PrPC, primary screen, cell-based, TR-FRET | TR-FRET read-out | inhibition, % at 13.8 µM | 370,000 compounds, 0.43% hits | AID 720596, 2013; in the data active = inhibition above about 24%; note: 0% = median of the test wells and 100% = reference compound wells
PriA SSB inh: inhibitors of Klebsiella pneumoniae PriA binding to SSB C-terminal tail, primary screen, biochemical, AlphaScreen; PriA–SSB C-terminal tail interaction (Klebsiella pneumoniae); AlphaScreen SSBct-PriA binding, biotinylated peptide; inhibition, % at 33 µM; 430,000 compounds, 0.6% hits; AID 1272365, 2023; in the data active = inhibition mostly above about 37%, no sharp cut-off; inactive = mostly below about 20%;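 note: plate controls were negative control peptide for no effect and reference peptide for full effect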
Active calls of the source: *; i = inactive; x = not tested or not shown; ! = not active in a repeat. A selection: hits, their analogues and other compounds. The true share with any hit is near 1.9%.

SMILES | PfHsp40 rescue | RecA intein inh | BJeLR viability | PrP 5UTR inh | PrPC surface inh | PriA SSB inh
Cc1ccc(Nc2ccc(C(=O)NCCc3ccccc3)cn2)cc1 | 1 | 1 | -3 | -31 | 11 | -6
Cc1cc2cc(CCNC(=O)/C=C\c3ccc4c(c3)OCO4)c(=O)[nH]c2cc1C | x | x | x | x | x | 0
O=C(NNC(=O)c1ccc(=O)n(Cc2ccc(Cl)cc2)c1)c1cccc(Cl)c1 | x | x | x | x | x | -14
O=C(/C=C/c1cccs1)NCCn1ccnc1-c1ncccn1 | x | x | x | x | x | 116*
O=C(CSc1nc2ccccc2s1)N/N=C/c1cc([N+](=O)[O-])ccc1O | 190* | -2 | -5 | -20 | 6 | x
O=C(COC(=O)c1ccc([N+](=O)[O-])o1)Nc1cccc2ccccc12 | 80* | x | -2 | -4 | -30 | -7
O/N=C/c1cc(Br)ccc1OCc1ccccc1F | 721* | 10 | 4 | -26 | 0 | x
COCCN1CCCc2ccc(NS(=O)(=O)c3ccc(C(C)(C)C)cc3)cc21 | x | x | x | x | x | 39*
COc1ccc(C)cc1NC(=O)CS(=O)c1ncc(-c2ccccc2)n1C (stereo unspecified) | x | x | x | x | x | 79*
Cn1nc(C(=O)N2CCN(C(=O)c3ccco3)CC2)ccc1=O | x | x | x | x | x | -17
COc1ccc(OCC(=O)NNC(=S)NC(=O)C2CC2)cc1 | -1 | 9 | -2 | -12 | 0 | 6
CCCc1ccc(C(=O)NNC(=O)c2ccc(Cl)cc2)cc1 | -1 | -1 | -2 | -22 | 4 | -7
CCN1CCCc2cc(CCNC(=O)c3ccc4c(c3)OCO4)ccc21 | x | x | x | x | x | 65*
CN(C)c1ccc(-c2cc(O)c3ncccc3c2)cc1 | 0 | x | x | -13 | -17 | 43
NS(=O)(=O)c1ccc(NC(=O)CSc2ncnc3ccccc23)cc1 | -1 | 6 | -2 | -12 | 22 | -13
Cc1ccc2nc(N(CC3CCCO3)C(=O)c3ccn(C)n3)sc2c1 (stereo unspecified) | x | x | x | x | x | -1
O=C(Nc1ncc(Cc2cccc([N+](=O)[O-])c2)s1)C1CC1 | x | x | x | x | x | 5
O=C(Cn1cnc2ccccc21)NCc1cnn2ccccc12 | x | x | x | x | x | -9
O=C(Nc1nc(-c2ccccn2)cs1)C1CC1c1ccco1 (stereo unspecified) | x | x | x | x | x | 99*
CC1(C)CNc2cc(N)ccc2S1 | 1 | 14 | 0 | -20 | -9 | 74*
Cc1cc(C)cc(OCCNC(=O)C2CCCC2)c1 | x | x | x | x | x | -13
Cc1c(CNS(=O)(=O)c2ccccc2F)sc2nc(-c3ccc(F)cc3)cn12 | x | x | x | x | x | 36*
Cc1ccc(OCC(=O)Nc2nc(-c3ccccn3)cs2)c(C)c1 | 54* | 4 | -3 | -10 | -3 | 4
CC(C)(C)N=C1NN=C(c2cc3ccccc3o2)CS1 | 0 | 1 | -10 | -82 | 4 | 42*
Cc1ccccc1C1CCN(C(=O)C2CCN(S(C)(=O)=O)CC2)CCS1 (stereo unspecified) | x | x | x | x | x | -18
SMILES | PfHsp40 rescue | RecA intein inh | BJeLR viability | PrP 5UTR inh | PrPC surface inh | PriA SSB inh
CCCCCCOc1ccc(OS(=O)(=O)c2cc(S(=O)(=O)Oc3ccc(OCCCCCC)cc3)c3cccc4c3c2NC4=O)cc1 | x | x | x | x | x | -7
O=C(Nc1ncccc1O)c1cccc(S(=O)(=O)N2CCCc3ccccc32)c1 | 62* | 3 | 8 | -2 | -4 | 11
CCOc1ccc(N2C(=O)N(Cc3ccc(F)cc3)c3ccccc3S2(=O)=O)cc1 | x | x | x | x | x | -18
NCC(=O)Nn1cnnc1CN | x | x | x | x | x | 98*
COC(=O)c1ccc(NC(=O)C(=O)NCC(c2ccc(C)cc2)N2CCN(C)CC2)cc1 (stereo unspecified) | x | x | x | x | x | -10
Cc1ccccc1NC(C)C(=O)NN=Cc1ccccc1OCc1cccc(Br)c1 (stereo unspecified) | x | x | x | x | x | 11
CCNC(=S)Nc1cc(-c2ccc(Cl)cc2)[nH]n1 | 122* | 7 | 7 | -14 | 13 | 4
COc1ccc(/C=C/C(=O)Nc2c(C(=O)Nc3ccc(OC(F)(F)F)cc3)oc3ccccc23)cc1OC | x | x | x | x | x | 2
S=C(Nc1ccc(Cl)c(Cl)c1)NC1CCCCC1 | 190* | 8 | -3 | -33 | x | -7
O=c1[nH][nH]c(=O)c2ncccc12 | x | x | x | x | x | 61*
c1ccc2[nH]c3cc4ncnc4cc3nc2c1 | 0 | 60* | -1 | -46 | -29 | 4
COc1ccc(Nc2cc(C)nc3c(C)ccc([N+](=O)[O-])c23)cc1 | x | x | x | x | x | 112*
CC(Oc1ccccc1F)C(=O)NNC(=O)CCS(=O)(=O)c1ccccc1Cl (stereo unspecified) | -1 | -1 | 5 | -15 | 5 | -7
COc1ccc(-n2sc3ccc(F)cc3c2=O)cc1 | 125* | x | x | -21 | -3 | 10
OCCN(Cc1cccnc1)Cc1ccccn1 | 0 | x | x | 2 | 0 | 42*
O=C(CNC(=O)c1cccc(F)c1)NN=Cc1cc(Br)ccc1OCc1ccccc1 | x | x | x | x | x | -16
CCCCCCCCCn1c2c(c(=N)c3c1CCC3)CCCC2 | 6 | x | 47 | -14 | x | 9
CC(C)CSc1n[nH]c(=S)s1 | 213* | 0 | 0 | 10 | 3 | -2
O=C(O)c1ccc(NC(=O)c2cn(-c3ccccc3)nc2-c2ccc(Br)cc2)cc1 | 69* | 2 | -4 | -13 | 5 | -11
CC1CCCN(Cc2c(C(=O)N3CCc4ccccc4C3)nc3ccc(Cl)cn23)C1 (stereo unspecified) | 55* | -2 | -13 | -8 | 4 | -2
COc1cccc(-n2ccnc2SCC(=O)Nc2cc(OC)ccc2OC)c1 | 1 | 3 | -13 | 12 | 4 | 46*
CCCNC(=O)c1ccc2nc(N)sc2c1 | x | x | x | x | x | 87*
Cc1ccc(CNC(=O)c2ccc(N3CCc4ccccc43)c([N+](=O)[O-])c2)cc1 | 7 | 1 | -1 | -32 | -13 | 66*
O=C(CC1CCCCN1S(=O)(=O)c1ccccc1)NCCc1c[nH]c2ccccc12 (stereo unspecified) | x | x | x | x | x | 25
COc1ccc(S(=O)(=O)Nc2ccc(O)c(Sc3ncn[nH]3)c2)cc1 | 0 | -5 | 9 | -13 | -8 | -17
SMILES | PfHsp40 rescue | RecA intein inh | BJeLR viability | PrP 5UTR inh | PrPC surface inh | PriA SSB inh
O=C(Nc1nc(-c2ccccn2)cs1)c1ccccc1[N+](=O)[O-] | x | x | x | x | x | 105*
CC(C)Cc1nnc(NC(=O)c2cc(Cl)ccn2)s1 | x | x | x | x | x | 43
COc1ccccc1NS(=O)(=O)c1ccc(N/N=C/c2ccccc2C(=O)O)c([N+](=O)[O-])c1 | x | x | x | x | x | i
CS(=O)(=O)N1CCC(C(=O)NCc2ccc(C(=O)c3ccco3)s2)CC1 | x | x | x | x | x | -8
CC(C)(C)C(O)C(Oc1ccc(Cl)cc1)n1cncn1 (stereo unspecified) | 141* | -1 | 4 | -10 | -3 | -3
COc1cc(C)c(C)cc1S(=O)(=O)NC[C@]1(OC)CCSC1 | x | x | x | x | x | 5
